Data as given in the supplement of paper PMC8253809.
Where “and” joins values, the source holds several entries; their conditions need not be identical. Equal entries are not always repeated.

System: HGGX39 (paediatric high-grade glioma line)
Test: growth inhibition (% activity, log2 RLU normalised to DMSO / staurosporine); higher = more growth inhibition
Conditions: 33 µM
Procedure, shortened: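 The growth-inhibition value is the median over replicates. pHGG cell lines and H9-derived neural stem cells on Geltrex-coated 384-well plates received approved drugs by pin tool at a single final concentration of about 33 μM, in triplicate, for 7 days at 37 °C, 5% CO2. CellTiter-Glo luminescence was log2-transformed and normalised per plate to % activity between solvent and positive control wells.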

Going from `CCN[C@H]1CN(CCCOC)S(=O)(=O)c2sc(S(N)(=O)=O)cc21` to `CCCCC(=O)O[C@]1(C(=O)CO)[C@@H](C)C[C@H]2[C@@H]3CCC4=CC(=O)C=C[C@]4(C)[C@@]3(F)[C@@H](O)C[C@@]21C`, the growth inhibition rises from 2.35% to 3.19%.

Going from `C=C1CCC(O)CC1=CC=C1CCCC2(C)C1CCC2C(C)CCCC(C)(C)O` (centres undefined) to `Cc1nnc(C(C)C)n1C1C[C@H]2CC[C@@H](C1)N2CC[C@H](NC(=O)C1CCC(F)(F)CC1)c1ccccc1` (stereo in doubt), the growth inhibition falls from 3.14% to 1.14%.

Compared with `O=c1c(-c2ccc(O)cc2)coc2cc(O)ccc12`, `CCCCC(=O)N(Cc1ccc(-c2ccccc2-c2nnn[nH]2)cc1)[C@H](C(=O)O)C(C)C` is lower in growth inhibition: 1.36% for the first, -2.05% for the second.

First: Cn1c(CNc2ccc(C(=N)N)cc2)nc2cc(C(=O)N(CCC(=O)O)c3ccccn3)ccc21
Second: O=C(CCCN1CC=C(n2c(=O)[nH]c3ccccc32)CC1)c1ccc(F)cc1
The growth inhibition of the first is higher: 2.01% for the first, -0.994% for the second.

Going from `CC(C)C[C@H](NC(=O)[C@H](CCc1ccccc1)NC(=O)CN1CCOCC1)C(=O)N[C@@H](Cc1ccccc1)C(=O)N[C@@H](CC(C)C)C(=O)[C@@]1(C)CO1` to `CN1CCC(=C2c3ccccc3C=Cc3ccccc32)CC1`, the growth inhibition falls from 51.3% to 7.18%.

Compared with `C[N+](C)(C)CCCCCC[N+](C)(C)C`, `CCN(CC)C(=O)/C(C#N)=C/c1cc(O)c(O)c([N+](=O)[O-])c1` is higher in growth inhibition: -1.88% for the first, 0.054% for the second.

Compound `COc1cc(/C=C/C(=O)N2CCN(CC(=O)N3CCCC3)CC2)cc(OC)c1OC` has a growth inhibition of 0.66%.

`CC(C)Cc1ccc(C(C)C(=O)O)cc1` (centres undefined) was tested, and the growth inhibition was 2.25% and -0.715%.
